The results in this text go back to PubChem BioAssay AID652104 (National Center for Advancing Translational Sciences (NCATS), 2013).

Structures are written as SMILES. The campaign covered roughly 410,000 compounds. About 7,200 (1.8%) were called active. Roughly 7% stayed inconclusive and do not appear here. This is one part of a sample in which actives are shown more often than they occur. The call rests on the fitted dose curve; in most records, active means well fitted activation curve with a large enough effect; inconclusive means small, poorly fitted or top-dose-only effect, or another doubt; inactive means no such curve, though single readings can be large or run the other way.
Potency means the concentration at half of the fitted maximal effect.

This assay is described as follows: qHTS of TDP-43 Inhibitors. Further: nearly all actives have a fitted effect of over 50% in size. On growth rescue (activation): % of control where 0% means no effect. The following applies: TDP-43 expressing yeast growth rescue, BacTiter-Glo, 24 h; series mostly up to 46.1 µM; growth rescue (activation): at the top concentration. From the text:
The goal of this project is to identify new chemical probes capable of reversing the toxicity associated with TDP-43 which is associated with frontotemporal lobar degeneration and amyotrophic lateral sclerosis. These compounds will provide a complementary approach to deciphering the tangled mechanisms of toxicity and protection that we have uncovered through genome-wide genetic screens and are beginning to uncover in a large-scale proteomics analysis with mass spectroscopy.
To this end, a miniaturized assay was developed to be screened against the Molecular Libraries Small Molecule Repository (MLSMR) to discover TDP-43 inhibitors. Please note that in the set-up this yeast-based assay compounds that inhibit as TDP-43, have a read-out as activators.
NIH Chemical Genomics Center [NCGC]
NIH Molecular Libraries Probe Centers Network [MLPCN]
Assay Submitter (PI): Susan Lindquist, Whitehead Institute/MIT
Dispense 2.5 microL yeast galactose medium per 1536-well plate, pin compound, dispense 2.5 microL TDP-43 expressing yeast in galactose medium at OD600=0.02 (pregrown in raffinose medium to mid-log phase) per well, incubate for 24 hr at 30 deg C, and cell growth will be measured using 5 microL of Bactiter/Glo reagent to entire plate and read using Luminescence Protocol in ViewLux.
For orientation: qHTS replaces the single test concentration by a dilution series.
For `CC1=Nc2cc(C(=O)NCc3ccc(C)cc3)ccc2Sc2ccc(Cl)cc21`, the “growth rescue (activation)” value is 21.4% (inactive).
On to `Cc1ccc(-c2nc(CSCC(=O)NC3CCN(Cc4ccccc4)CC3)c(C)o2)cc1`, for which the “growth rescue (activation)” value is -25.4% (inactive).
On the same count and under the same terms, the value for `COc1ccc(Cn2ccnc2SCC(=O)NCc2ccco2)cc1` was 0% (inactive); that for `Cc1ccc(C(=O)COC(=O)CCCC(=O)NC2CCCCC2)cc1[N+](=O)[O-]` was 5.33% (inactive).
The same measure, in the same setting: the value for `Cc1nc2ccc(NC(=O)N3CCC(c4ccccc4)C3)cc2nc1C` (stereo not given) was 1.58% (inactive); that for `CCC(=O)N1c2ccccc2CC1C(=O)N1CCN(c2cccc(OC)c2)CC1` (stereo not given) was 0% (inactive).
Consider `CC(C)c1ccc(Nc2nnc(SCC(=O)c3nnc(-c4ccccc4)o3)s2)cc1`, for which the Potency is 20 µM (active).
For `Cc1cc(-c2n[nH]c(=S)n2/N=C/C(Br)=C/c2ccccc2)n[nH]1`, the Potency is 35.5 µM (active).
For `O=C(CN1C(=O)COc2ccc(S(=O)(=O)N3CCOCC3)cc21)N1CCN(c2cccc(Cl)c2)CC1`, the “growth rescue (activation)” value was 12.5% (inactive).
Regarding `Cc1ccc(C(=O)Nc2c(C(=O)NC(C)(C)C)oc3ccccc23)cc1`, the “growth rescue (activation)” value was 14.8% (inactive).
`Cc1ccc(CCN2CC(C(=O)NCCc3ccccc3)CC2=O)cc1` (stereo not given): the “growth rescue (activation)” value was 4.24% (inactive).
On the same count and under the same terms, the value for `Cc1cccc(OCCSc2nc3ccc(NC(=O)COc4ccccc4C)cc3s2)c1` was -10.4% (inactive).
For `CC1=C[C@H]2Cc3cc(C)cc(C)c3S(=O)(=O)[C@@H]2C=C1`, the Potency was 15.8 µM (active).
For `COc1ccc(CNC(=O)c2cc3c(=O)[nH]c4ccccc4c3s2)cc1`, the “growth rescue (activation)” value was 9.68% (inactive).
With `COC(=O)c1sc(=S)n(-c2ccc(Cl)cc2)c1C`, the Potency was 12.6 µM (active).
In the case of `CCCNC(=O)C1CCC(Cn2c(=O)c3sccc3n(Cc3ccccc3F)c2=O)CC1` (stereo not given), the “growth rescue (activation)” value was 5.85% (inactive).
The same measure, in the same setting: the value for `Cc1cccc(NC(=O)CN(c2ccc(C(C)C)cc2)S(=O)(=O)c2c(C)nn(C)c2C)c1C` was 9.66% (inactive); that for `Cc1ccc2nc(/C(C#N)=C/c3ccc(-c4ccc(C(=O)OC(C)C)cc4)o3)[nH]c2c1` was 29.7% (inactive).
Consider `CN1CCN(C2(CNC(=O)COc3ccc(C(C)(C)C)cc3)CCCCC2)CC1`, for which the “growth rescue (activation)” value was 4.73% (inactive).
Still for that read-out and setting: the result for `CCOc1ccc(-n2c(SCC(=O)NCc3ccccc3)nc3n[nH]c(C)c3c2=N)cc1` reads -8.4% (inactive); that for `O=C(NCc1ccc(Cl)cc1)C1CCN(S(=O)(=O)c2cccs2)CC1`, 11.5% (inactive).
Same read-out and setting: the result for `COc1ccc(OCc2ccc(-c3nc(C#N)c(N4CCN(c5ccccc5)CC4)o3)o2)cc1` reads 6.14% (inactive); that for `CN(c1ccccc1)S(=O)(=O)c1cc(C(=O)OCC(=O)N2CCN(C(=O)c3ccco3)CC2)ccc1Cl`, 14.5% (inactive).
Consider `Cc1cccc(CCNC(=O)c2ccc3c(c2)nc2n3CCC(C)C2)c1` (stereo not given), for which the “growth rescue (activation)” value is 5.91% (inactive).
Same read-out and setting: the result for `CC(C)Oc1ccc(CNC(=O)C2CCN(c3nc4ccccc4n(C)c3=O)CC2)cc1` reads 2.78% (inactive).
For the compound `Cc1nnc(SCc2cccc(Cl)c2)n(N)c1=O`, the “growth rescue (activation)” value is -2.32% (inactive).
Turning to `FC(F)Oc1ccccc1NC(=S)Nc1cccc(Cl)c1Cl`, the Potency is 17.8 µM (active).
In the case of `O=C(c1ccc2c(c1)N(Cc1ccccc1F)C(=O)c1ccccc1S2(=O)=O)N1CCOCC1`, the “growth rescue (activation)” value was -5.9% (inactive).
On the same count and under the same terms, the result for `COc1cccc(N2C(=O)CC(N3CCN(S(=O)(=O)c4ccccc4)CC3)C2=O)c1` (stereo not given) reads 7.1% (inactive).
Consider `Cc1cc2nc(-c3ccc(F)cc3)c(Cc3ccsc3)n2c(C)c1Br`, for which the “growth rescue (activation)” value is 13.7% (inactive).
As to `Cc1ccccc1C(=O)Nc1nnc(S(=O)(=O)N(C)c2ccc(Cl)cc2)s1`, the “growth rescue (activation)” value was 5.15% (inactive).
For `Cc1ccccc1S(=O)(=O)NC(=O)C1(C)CCN1C(=O)C1(c2ccc(Cl)cc2)CC1` (stereo not given), the Potency is 28.2 µM (active).
As for `COc1ccc(N)cc1NC(=O)CN1CCOCC1`, the “growth rescue (activation)” value was 13.4% (inactive).
Same read-out and setting: the value for `O=C(CCn1c(=O)c2sccc2n(Cc2ccc(F)cc2)c1=O)NCc1ccc2c(c1)OCO2` was 13.5% (inactive); that for `COc1cccc(CNc2nccn(-c3ccc(OC)c(OC)c3)c2=O)c1` was 15.3% (inactive).
Consider `COc1ccc(OC)c(CNC(=O)c2c3c(nc4ccccc24)C(=O)N(C2CCCCC2)C3)c1`, for which the “growth rescue (activation)” value was 2.95% (inactive).
The same measure, in the same setting: the result for `COc1ccc(C2NC(=O)N(C)C3=C2C(=O)N(c2ccc(C(=O)O)cc2)C3)cc1` (stereo not given) reads -4.05% (inactive); that for `O=C(CC1Oc2ccccc2NC1=O)NCc1ccc(F)cc1` (stereo not given), -2.06% (inactive); that for `FC(F)(F)c1cc(Nc2nc3ccccc3c3nncn23)ccc1Cl`, 0% (inactive).
Consider `O=C(c1cc(COc2cccc(C(F)(F)F)c2)on1)N1CCSCC1`, for which the Potency is 22.4 µM (active).
With `COc1ccc(OC)c(-n2nnc3c(sc4nc(C)c(Br)c(C)c43)c2=O)c1`, the “growth rescue (activation)” value was 14.9% (inactive).
The same measure, in the same setting: the result for `O=C(NCC(c1ccc(Cl)cc1)N1CCOCC1)c1ccccc1F` (stereo not given) reads 1.5% (inactive); that for `CCOC(=O)c1ccc(N2C(=O)CC(Sc3nc(O)c(CC)c(=O)[nH]3)C2=O)cc1` (stereo not given), 8.69% (inactive); that for `COc1ccc(CCNc2nc(-c3ccc(Cl)cc3)cc(C(F)(F)F)n2)cc1OC`, -4.55% (inactive).
With `COc1cccc(CNC(=O)c2ccc3c(Cl)c4c(nc3c2)CCCC4)c1`, the Potency was 15.8 µM (active).
For `O=C(Nc1cccc(F)c1)NC1CCCc2ccccc21` (stereo not given), the Potency was 12.6 µM (active).
With `O=C(/C=C/Nc1ccc(S(=O)(=O)Nc2cnc3ccccc3n2)cc1)c1cccnc1`, the “growth rescue (activation)” value was 5.52% (inactive).
Still for that read-out and setting: the result for `C=CCN1C(=O)C(O)(CC(=O)c2ccc(Cl)cc2)c2ccccc21` (stereo not given) reads 1.69% (inactive); that for `O=C(COc1ccc(Cl)cc1)Nc1ccccc1OCc1cc(=O)n2ccccc2n1`, 12.3% (inactive).
Same read-out and setting: the value for `O=C(CSc1nccn1-c1cccc(F)c1)NC1CCCC1` was 12.2% (inactive).
